PubChem BioAssay AID686979 (National Center for Advancing Translational Sciences (NCATS), 2013)
Values joined by “and” are separate entries in the source; they are usually repeats but may differ in a detail not shown here. Equal entries are not always repeated. Among all 420,000 compounds or so, about 50,000 (12%) were called active. Where a call stands in place of a potency, no number is given. Inconclusive results (about 26%) are left out. The call rests on the fitted dose curve; in most records, active means well fitted inhibition curve with a large enough effect; inconclusive means small, poorly fitted or top-dose-only effect; inactive means flat fitted curve, though single readings scatter. This excerpt belongs to a sample that is enriched for actives. Some structures have more than one record in an assay (separate samples or runs), and their calls can disagree.
Potency means the concentration at half of the fitted maximal effect.

Experiment: qHTS for Inhibitors of human tyrosyl-DNA phosphodiesterase 1 (TDP1): qHTS in cells in presence of CPT; further: nearly all actives have a fitted effect of over 55% in size
Conditions: chicken DT40 Tdp1-/-;hTDP1 cells + 20 nM CPT, ATP luminescence, 48 h; series mostly up to 46.2 µM
Outline: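 Chicken DT40 Tdp1-/- cells complemented with human TDP1, 400 cells/well, exposed to compounds plus 20 nM camptothecin for at least 48 h at 37 C; viability read as ATP content by CellTiter-Glo luminescence.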
In the case of `CC(C)(C)OC(=O)C1=C(CO)CS[C@@H]2[C@H](NC(=O)Cc3ccccc3)C(=O)N12`, the Potency is reported as “inactive”.
With `Cc1cc(NC(=O)CSc2nc3ccccc3n2CC(C)C)no1` the Potency was “inactive”.
In the case of `CC(=O)N1CCOc2ccc(S(=O)(=O)N3CCC(C(=O)Nc4ccccc4F)CC3)cc21`, the Potency is reported as “inactive”.
For `O=C(c1ccc2c(c1)OCO2)N1CCOCC1`, the Potency was “inactive”.
For `CC(=O)NC(=S)Nc1ccc(NC(=O)c2cccnc2)cc1`, the Potency was “inactive”.
With `C[C@@H]1CN([C@@H](C)CO)C(=O)CCCn2cc(nn2)CO[C@H]1CN(C)S(=O)(=O)c1ccc(-n2cccn2)cc1` the Potency was “inactive”.
With `CN(C(=O)CN1CCN(c2cc(-c3ccc(OCc4ccccc4)cc3)ncn2)CC1)c1ccccc1` the Potency was 18.4 µM (active).
For `CC(NC(=O)c1ccccc1)C(=O)Nc1ccccc1` (centres undefined), the Potency was “inactive”.
In the case of `O=C(Nc1cc(C(F)(F)F)ccc1Cl)c1ccc2c(c1)CCN2S(=O)(=O)c1ccccc1`, the Potency is reported as 18.4 µM (active).
For `Oc1cccc2ccc(/C=C/c3ccc(Br)s3)nc12`, the Potency was “inactive”.
For `O=[N+]([O-])c1cc(S(=O)(=O)N2CCCC2)ccc1NN=C1CCCC1`, the Potency was “inactive”.
For `COc1cc(NC(=S)N2CCCC(C)C2)c(OC)cc1Cl` (centres undefined), the Potency was “inactive”.
In the case of `COc1ccc(C2c3c(C)nn(-c4ccccc4)c3NC(=O)N2c2ccccc2)cc1` (centres undefined), the Potency is reported as “inactive”.
With `O=S(=O)(Nc1cccc(-n2cnnn2)c1)c1cnc(Cl)c(Cl)c1` the Potency was “inactive”.
In the case of `c1ccc(-c2ccccc2OCCN2CCCCC2)cc1`, the Potency is reported as “inactive”.
With `Cc1ccc(NC(=O)Cn2c(C)csc2=O)cc1` the Potency was “inactive”.
For `O=C(CSc1cn(CC(=O)N2CCOCC2)c2ccccc12)Nc1ccccc1`, the Potency was “inactive”.
For `Cc1nn(-c2ccccn2)c2c1C(c1ccncc1)C1=C(CC(C)(C)CC1=O)N2` (centres undefined), the Potency was 29.1 µM (active).
With `Cc1cccc(NC(=O)Cn2c(C(F)(F)F)nc3ccccc32)c1C` the Potency was “inactive”.
For `COc1ccc(CSc2nnnn2-c2ccc(O)cc2)cc1F`, the Potency was “inactive”.
With `COc1ccc(Cl)cc1N(CC(=O)N/N=C/c1ccc(OCC(N)=O)cc1)S(C)(=O)=O` the Potency was “inactive”.
In the case of `COc1ccccc1OCCn1c(SCC(N)=O)nc2ccccc21`, the Potency is reported as “inactive”.
With `COc1ccc(-n2c(O)c(C=NCC(c3ccco3)N3CCCC3)c3ccccc3c2=O)cc1OC` (centres undefined) the Potency was “inactive”.
For `COc1ccc(-c2cc(=O)oc3cc(OCC(=O)N[C@@H](Cc4c[nH]c5ccccc45)C(=O)O)ccc23)cc1`, the Potency was “inactive”.
In the case of `CC(=O)NCCc1ccc(S(=O)(=O)Nc2ccc(C)c(S(=O)(=O)N3CCOCC3)c2)cc1`, the Potency is reported as “inactive”.
For `COc1ccc(-c2nnc(SCC(=O)NC3CCCCC3)o2)cc1OC`, the Potency was 20.6 µM (active).
For `COc1ccc(-c2cc(-c3ccc(F)cc3)nc3c2COc2ccccc2-3)cc1`, the Potency was “inactive”.
For `COc1cc(C(=O)NN(CCC#N)C2=NS(=O)(=O)c3ccccc32)cc(OC)c1OC`, the Potency was “inactive”.
In the case of `C=CCOc1ccc(Cl)cc1CNCCCN1CCOCC1`, the Potency is reported as “inactive”.
In the case of `CCOc1ccc(NC(=O)C(=O)NCCc2csc3nc(-c4ccccc4F)nn23)cc1`, the Potency is reported as “inactive”.
With `Oc1ccc(Cl)c2c1CCC2` the Potency was “inactive”.
For `CC(=O)Nc1cccc(C(=O)OCC(=O)c2ccc3c(c2)OCO3)c1`, the Potency was “inactive”.
In the case of `O=C(/C(=C/c1cccc(Cl)c1)c1nc2ccccc2[nH]1)c1ccccc1`, the Potency is reported as 16.4 µM (active).
With `CCCCNc1nc2c(c(=O)n(C)c(=O)n2C)n1Cc1cccc(OC)c1` the Potency was 2.91 µM (active).
For `N#Cc1ccc(C(C(=O)NCc2ccccc2)n2c(=O)c(-c3ccco3)nc3ccccc32)cc1` (centres undefined), the Potency was 20.6 µM (active).
In the case of `CC(=O)N1CC(=O)N(CC(=O)Nc2ccc(Br)cc2)C1=S`, the Potency is reported as “inactive”.
For `Cc1ccc(-n2c3nc(=O)[nH]c(=O)c-3cc3c(Cl)cccc32)cc1`, the Potency was 1.46 µM (active).
In the case of `COc1ccc(N2CCN(C(=O)CSCc3nc(-c4ccccc4Cl)oc3C)CC2)cc1`, the Potency is reported as 14.6 µM (active).
With `C=CCC1=C/C(=C\c2c(N)n3nc(CC(=O)N4CCOCC4)sc3nc2=O)C=C(OC)C1=O` the Potency was “inactive”.
With `CCCn1cc(S(=O)(=O)c2ccc(C)cc2)c(=O)c2cc(OCC)ccc21` the Potency was “inactive”.
For `O=C(CCn1ccc([N+](=O)[O-])n1)Nc1nccs1`, the Potency was “inactive”.
In the case of `CC(C)(C)C1CCC(NC(=O)c2cnn3c2NC(=C2CC2)C=C3C(F)F)CC1` (centres undefined), the Potency is reported as 10 µM (active).
In the case of `Cc1ccc(S(=O)(=O)N(C)C)cc1NC(=O)C1Cc2ccccc2CN1C(=O)c1ccco1` (centres undefined), the Potency is reported as “inactive”.
For `CCS(=O)(=O)N1CCC(N2CCN(c3ccccc3)CC2)CC1`, the Potency was “inactive”.
With `CC(=O)c1c(C)[nH]c(C(=O)OCC(=O)Nc2cc(S(=O)(=O)N3CCCCC3)ccc2C)c1C` the Potency was “inactive”.
For `COc1ccc(S(=O)(=O)N2CCN(c3ncnc4c(-c5ccccc5)nsc34)CC2)cc1`, the Potency was 16.4 µM (active).
For `CC1=CC(C)(C)Nc2ccc(OC(=O)CN3C(=O)C4CCCCC4C3=O)cc21` (centres undefined), the Potency was 1.64 µM (active).
With `COc1ccccc1C(=O)NCCC(=O)NN1C(=O)NC2(CCCCC2)C1=O` the Potency was “inactive”.
With `CCc1nc2sc(C(=O)O)c(N)c2c2c1CCCC2` the Potency was “inactive”.
In the case of `CN(CC(=O)NC(=O)Nc1ccccc1F)Cc1ccccc1`, the Potency is reported as “inactive”.
For `CCN(CC)C(=O)CS(=O)CC(=O)Nc1cc(OCCOC)c(Cl)cc1Cl` (centres undefined), the Potency was “inactive”.
For `N#Cc1ccc(C(=O)OCC(=O)NC(=O)NC2CCCCC2)cc1`, the Potency was “inactive”.
With `COc1cccc(/C=C2/SC(=S)N(CC(=O)NC3C=CS(=O)(=O)C3)C2=O)c1` (centres undefined) the Potency was “inactive”.
With `Cc1cccc2cc(CN(Cc3cccs3)C(c3nnnn3C3CCCC3)C(C)C)c(=O)[nH]c12` (centres undefined) the Potency was “inactive”.
For `O=C(Nc1ccc(N2CCN(C(=O)C3CC3)CC2)cc1)c1cccs1`, the Potency was “inactive”.
In the case of `CC(=O)Oc1ccc2c(=O)oc(-c3ccc([N+](=O)[O-])cc3)nc2c1`, the Potency is reported as “inactive”.
For `CCn1c(=O)cc(SCC(=O)NCc2ccc3c(c2)OCO3)c2ccccc21`, the Potency was “inactive”.
In the case of `CSc1sc(C)cc1C1C(C#N)=C(N)N(c2cccnc2)C2=C1C(=O)CCC2` (centres undefined), the Potency is reported as 11.6 µM (active).
In the case of `CC1(C(=O)NS(=O)(=O)c2ccccc2)CCN1C(=O)C/C=C/c1ccccc1` (centres undefined), the Potency is reported as “inactive”.
For `COc1ccccc1CNS(=O)(=O)c1c(C)[nH]c(C)c1C(=O)N1CCCCC1`, the Potency was “inactive”.
For `COc1ccc(NC(=O)CN(C)C(=O)c2n[nH]c3ccccc23)cc1`, the Potency was “inactive”.
In the case of `CCOC(=O)Cc1ncccc1C(=O)Nc1ccc(OC)cc1`, the Potency is reported as “inactive”.
With `CC(C)c1cc(Cn2c3ccccc3c(=O)n2C(C)Cn2cc(C3CC3)nn2)on1` (centres undefined) the Potency was “inactive”.
In the case of `CCC(C)C(=O)Nc1cc([N+](=O)[O-])ccc1Cl` (centres undefined), the Potency is reported as “inactive”.
In the case of `CN(C(=O)CN(CCO)CC(=O)N(C)C(C)(C)Cc1ccccc1)C(C)(C)Cc1ccccc1`, the Potency is reported as “inactive and 3.66 µM (active)”.
With `CCCC(O)(c1ccc(OC)cc1)C(CN(C)C)c1ccccc1` (centres undefined) the Potency was “inactive”.
In the case of `COc1ccc(CC(=O)Nc2nc(-c3ccc(F)c(F)c3)cs2)cc1OC`, the Potency is reported as 10.3 µM (active).
For `Cc1ccc(Cl)cc1N1CCN(S(=O)(=O)c2cc3[nH]c(=O)c(=O)[nH]c3cc2C)CC1`, the Potency was “inactive”.
For `Cc1cc(C)cc(NC(=O)NC2CCCCCCC2)c1`, the Potency was “inactive”.
For `O=C(COc1ccc([N+](=O)[O-])cc1)Nc1ccc(N2CCCC2)cc1`, the Potency was “inactive”.
In the case of `COc1ccc(CCNC(=O)c2ccccc2-c2ccccc2C(=O)O)cc1OC`, the Potency is reported as “inactive”.
With `CC(C)c1nc2ccc(C(=O)O)cc2[nH]1` the Potency was “inactive”.
In the case of `CN(C(=O)COC(=O)Cn1cnc2c1c(=O)n(C)c(=O)n2C)C1(C#N)CCCCC1`, the Potency is reported as “inactive”.
With `O=C(Cn1c(=O)n(-c2ccc(F)cc2)c(=O)c2sc3ccccc3c21)NC1CCCC1` the Potency was “inactive”.
With `CC(=O)c1ccc(OCC(=O)N(C)C2CCS(=O)(=O)C2)cc1` (centres undefined) the Potency was “inactive”.
In the case of `COc1ccc(CNC(=O)CSc2n[nH]c(-c3ccc(F)cc3)n2)cc1`, the Potency is reported as “inactive”.
With `COc1cccc(CNS(=O)(=O)c2cc3c(cc2C)n(C)c(=O)c(=O)n3C)c1` the Potency was “inactive”.
For `CCCN(CC(=O)Nc1ccc(OC)c(OC)c1)CC(=O)Nc1ccc(F)c(F)c1F`, the Potency was “inactive”.
For `COc1cc(NC(=O)c2cncc(-c3ccc(C#N)cc3)c2)cc(C(=O)Nc2cccc(C(F)(F)F)c2)c1`, the Potency was 8.2 µM (active) and 16.4 µM (active).
In the case of `CCCS(=O)(=O)NCc1c(C)ncc2c1CCN(C(=O)c1ccc(F)c(F)c1)C2`, the activity change, negative = growth inhibition is reported as -3.77% [at 9.04 µM] (inactive).
In the case of `COc1ccc2c(c1)O/C(=C\c1ccccc1O)C2=O`, the Potency is reported as “inactive”.
In the case of `S=c1[nH]c(-c2cccs2)cn1-c1ccccc1`, the Potency is reported as “inactive”.
For `CCCCCCCC(=O)OC(CN1CCCCCC1)CN1CCCC1=O` (centres undefined), the Potency was “inactive”.
For `CCc1ccc2c(c1)C1(NN=C(c3ccccc3)S1)C(=O)N2` (centres undefined), the Potency was 2.91 µM (active).
For `Cc1ccccc1-c1ccc2c(c1)O[C@@H](CN(C)Cc1ccc(C(=O)O)cc1)[C@@H](C)CN([C@H](C)CO)S2(=O)=O`, the Potency was “inactive”.
With `Cc1cccc(NC(=S)N2CCCC(c3nc4ccccc4[nH]3)C2)c1` (centres undefined) the Potency was “inactive”.
In the case of `CCOc1ccc(NC(=O)c2c(NC(=O)Cc3ccccc3)sc3c2CCC(C)C3)cc1` (centres undefined), the Potency is reported as 16.4 µM (active).
In the case of `CCOC(=O)Cn1c(O)c(N=NC(=O)CNC(=O)Cc2ccccc2)c2ccccc21`, the Potency is reported as “inactive”.
With `CCOc1ccc(S(=O)(=O)N2CCC(C(=O)NCC(=O)Nc3cccc(Cl)c3C)CC2)cc1` the Potency was “inactive”.
For `Cc1cc(C)c(C=NNc2nc3c([nH]2)c(=O)n(C)c(=O)n3C)c(C)c1`, the Potency was “inactive”.
In the case of `CC(=O)Nc1ccc(CN2CCC(Oc3ccc(C(=O)N4CCCC4)cc3)CC2)cc1`, the Potency is reported as “inactive”.
For `C=CCOc1cccc(C2C(C(=O)c3ccc(C)o3)=C(O)C(=O)N2CCN2CCOCC2)c1` (centres undefined), the Potency was “inactive”.
For `O=C1OCCOC2CCCc3oc(-c4ccccc4)c1c32` (centres undefined), the Potency was “inactive”.
With `COCCNC(=O)C1(C)CCCN(Cc2cccc(F)c2)C1` (centres undefined) the Potency was “inactive”.
For `Cc1ccccc1N(C(=O)CNC(=O)c1cccs1)C(C(=O)NC1CCCC1)c1ccncc1` (centres undefined), the Potency was “inactive”.
In the case of `COc1ccc(CC(=O)Nc2ccc(C(=O)NC(C)(C)C)cc2)cc1`, the Potency is reported as “inactive”.
For `O=C1c2ccccc2C(Nc2ccc3c(c2)OCCO3)N1Cc1ccco1` (centres undefined), the Potency was 20.6 µM (active).
For `Cc1occc1C(=O)Nc1cccc(S(=O)(=O)N2CCOCC2)c1`, the Potency was “inactive”.
For `Cc1cc(O)ccc1-c1cc(C(=O)NCc2cc(C(F)(F)F)cc(C(F)(F)F)c2)[nH]n1`, the Potency was 18.4 µM (active).
With `CCOC(=O)C1(C)CCCN(C(=O)c2ccc(N(C)C)cc2)C1` (centres undefined) the Potency was “inactive”.
In the case of `COc1cc(NC(=O)c2[nH]cnc2C(N)=O)cc(C(=O)Nc2cccc(C(F)(F)F)c2)c1`, the Potency is reported as 20.6 µM (active).
For `CCc1cc(-c2nnc(SCC(=O)NC3CC3)n2C)cs1`, the Potency was “inactive”.
For `CCc1nn(CC(=O)N2CCN(c3cccc(C(F)(F)F)c3)CC2)c(=O)c2cc3occc3n12`, the Potency was “inactive”.
For `COCCN1Cc2cccc(C(=O)Nc3ccccc3OC)c2C1=O`, the Potency was “inactive”.
